The values that follow come from PubChem BioAssay (NCI).

Holding throughout (assay): NCI-60 one-dose screen, 48 h (100 = growth as untreated, 0 = no growth, -100 = all killed)
Common to all, as to details: 10 µM unless noted

Experiment [1] has as its system DU-145 prostate.
In experiment [2] the test system is K-562 leukemia.
Experiment [3] relates to MALME-3M melanoma.
In experiment [4] the test system is MDA-MB-231 breast.
Experiment [5] concerns RXF 393 renal.
Experiment [6] relates to SF-268 CNS.
For experiment [7], the system named is SF-295 CNS.
Experiment [8] deals with SF-539 CNS.
The test system of experiment [9] is UACC-257 melanoma.
Experiment [10] deals with M14 melanoma.
Experiment [11] relates to HCT-15 colon.
In experiment [12] the test system is HT29 colon.
In experiment [13] the test system is SNB-75 CNS.
Experiment [14] relates to U251 CNS.
Experiment [15] deals with PC-3 prostate.
Experiment [16] relates to SK-MEL-5 melanoma.
In experiment [17] the test system is UACC-62 melanoma.
Experiment [18] deals with SK-MEL-28 melanoma.
Experiment [19] concerns LOX IMVI melanoma.
The subject of experiment [20] is SNB-19 CNS.

About 83,000 compounds went through this panel and 20% of them were active in at least one assay; those are over-represented in the sample as a whole.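 Plates (96-well) were seeded with cells, treated with compound at one concentration, and incubated for 48 hours before percent growth was determined.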 A number with no mark means an inactive call. The source made the active and inactive calls. The calls were made as follows: active = growth percent below 10; inactive = the rest.

Regarding `CCS/C(Nc1ccccc1)=C(\C#N)C(=O)Nc1ccc(OC)cc1`, the growth in experiment [1] is 33.8%; in experiment [2], 7.34% (active); in experiment [3], 55.6%; in experiment [4] it was 44.5%; in experiment [5], 39.5%; in experiment [6] it was 39.1%. Also, the growth was 32.6% in experiment [7]; 29.1% in [8]; 58.4% in experiment [9]; 15.2% in [10]; 16.9% in experiment [11]; 6.46% (active) in experiment [12]. Moreover, the growth in experiment [13] was 18.2%; in experiment [14], 16.6%; in [15] it was 47.9%; in experiment [16], 17.8%; in experiment [17] it was 27.2%; in experiment [18], 58.9%.

`Ic1ccccc1I`: the growth was 116% in experiment [1]; 103% in experiment [2]; 131% in [3]; 111% in experiment [4]; 100% in experiment [5]; 111% in experiment [6]. Besides, the growth is 106% in experiment [7]; 104% in [8]; 88.3% in [9]; 94.3% in [10]; 99.8% in experiment [11]; 107% in experiment [12]. Besides, the growth in experiment [13] is 88.3%; in experiment [14], 99%; in [15], 99.7%; in [16], 102%; in experiment [17], 97.3%; in [19] it was 102%. Moreover, the growth in [18] was 108%.

Regarding `Cn1c(=O)c2[nH]c(SCC(=O)Nc3ccc(C(=O)/C=C/c4ccccc4Cl)cc3)nc2n(C)c1=O`, the growth was 102% in experiment [1]; 84.4% in experiment [2]; 112% in experiment [3]; 106% in [4]; 105% in experiment [5]; 89.7% in experiment [6]. Also, the growth in [7] is 90.5%; in experiment [8] it was 101%; in experiment [9], 86.1%; in experiment [10], 99.5%; in [11] it was 92.5%; in [12], 119%. For the same compound, the growth in experiment [13] was 77.1%; in experiment [14], 91.9%; in experiment [15] it was 93.4%; in experiment [16], 90%; in [17] it was 95.6%; in experiment [19] it was 96.4%. The growth in experiment [18] is 99.9%.

On to `CC1(C)CC2=C3C=C[C@@H]4[C@@]5(C)CCC(=O)C(C)(C)[C@@H]5CC[C@@]4(C)[C@]3(C)CC[C@@]2(C(=O)O)C[C@H]1O`, for which the growth in experiment [1] is 65%; in experiment [2] it was 33.1%; in experiment [3] it was 3.59% (active); in [4], -8.81% (active); in [5], 29.1%; in experiment [6] it was 32.6%. The growth is 20.5% in [7]; 34.8% in experiment [8]; 10.5% in [9]; 17.6% in [10]; 6.74% (active) in experiment [11]; 14% in [12]. The growth was 19.2% in experiment [13]; 22.6% in experiment [14]; 40.4% in [15]; 14% in experiment [16]; 20.6% in [17]; 7.33% (active) in [19]. For the same compound, the growth in [18] was 25%.

In the case of `O=C1Nc2ccccc2C1(c1c[nH]c2ccccc12)c1c[nH]c2ccccc12`, the growth in experiment [1] was 29.6%; in experiment [2], 42.9%; in experiment [3] it was 81.8%; in [4], 49%; in experiment [5], -53% (active); in experiment [6], 53.2%. For the same compound, the growth in experiment [7] was 86.3%; in [8], 47.1%; in experiment [9], 94.6%; in experiment [10] it was 66%; in experiment [11] it was 32.2%; in experiment [12] it was 53.3%. Moreover, the growth was -12.9% (active) in experiment [13]; 73.7% in experiment [14]; -9.62% (active) in experiment [15]; 89.4% in experiment [16]; 70.3% in experiment [17]; 8.4% (active) in experiment [19]. The growth in experiment [18] was 108%.

For `COc1ccc(/C=C/c2ccc3ccccc3n2)c(OC)c1`, the growth in experiment [1] was 91.2%; in experiment [2] it was 19.8%; in [3], 50%; in experiment [4] it was 58.9%; in [5], 90.7%; in experiment [6], 98.7%. The growth is 60.2% in experiment [7]; 83.3% in [8]; 84.8% in [9]; 45.3% in experiment [10]; 56% in experiment [11]; 55.6% in experiment [12]. For the same compound, the growth is 78% in experiment [13]; 83.2% in experiment [20]; 83.1% in experiment [14]; 78.3% in experiment [16]; 65.8% in [17]; 59.6% in experiment [19]. In addition, in [18], the growth was 81.7%.

Consider `CC1=C2[C@@H](CC1)[C@]1(C)O[C@@](c3ccccc3)(C[C@H]1OC(=O)CO)[C@H]2OC(=O)/C=C/c1ccccc1`, for which the growth is 97.8% in experiment [1]; 70.6% in experiment [2]; 88.6% in experiment [3]; 91.4% in [4]; 36.2% in experiment [5]; 33.1% in [6]. Further, the growth in experiment [7] is 91%; in experiment [8], 111%; in experiment [9], 103%; in experiment [10], 96.8%; in [11], 92.6%; in experiment [12] it was 87.2%. Also, the growth was -50.7% (active) in experiment [13]; 88.4% in experiment [14]; 63.2% in experiment [15]; 88.9% in experiment [16]; 79% in experiment [17]; 82.1% in experiment [19]. For the same compound, the growth in experiment [18] is 117%.

As to `COc1cc(NC(=O)c2cncnc2Nc2ccc3c(ccn3Cc3ccccn3)c2)cc(OC)c1`, the growth in experiment [1] is 65.4%; in experiment [2], 17.1%; in experiment [3], 44.7%; in experiment [4], 50.6%; in experiment [5] it was 42%; in experiment [6] it was 63.1%. Besides, the growth in experiment [7] is 35%; in experiment [8], 48.2%; in [9] it was 68%; in [10] it was 36.5%; in [11], 30.7%; in experiment [12] it was 11.7%. Besides, the growth in experiment [13] is -3.17% (active); in experiment [14], 45.9%; in experiment [15], 38.2%; in experiment [16], 35.4%; in experiment [17] it was 58.1%; in experiment [19], 39.9%. For the same compound, the growth in experiment [18] was 63.8%.
